Screening results as filed in PubChem BioAssay.
HSP90 refold inh – inhibitors of HSP90 luciferase refolding in rabbit reticulocyte lysate; luciferase refolding luminescence, 3 h; inhibition, % at 5.6 µM; actives 0.91% (n = 290,000);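 active = inhibition above the screen-wide mean plus 3 SD, computed separately per campaign, cut at about 16% in these data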;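 also: 0% = DMSO wells and 100% = 60 µM geldanamycin wells; inhibitors lower the luminescence because luciferase stays unfolded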
NR0B1 inh – NR0B1 (DAX1) inhibition; HEK293 Gal4-DAX1 luciferase reporter, luminescence; inhibition, % at 6.75 µM; actives 0.99% (n = 340,000); AID 504766;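 active = inhibition above the mean over all tested compounds plus 3 SD, cut at about 4.2% in these data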;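 also: 0% = DAX1-transfected cells with DMSO and 100% = empty-vector control cells with DMSO; inhibition shows as a rise in luminescence from relieved DAX1 repression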
Target sequence (P51843 207-470 limits assumed): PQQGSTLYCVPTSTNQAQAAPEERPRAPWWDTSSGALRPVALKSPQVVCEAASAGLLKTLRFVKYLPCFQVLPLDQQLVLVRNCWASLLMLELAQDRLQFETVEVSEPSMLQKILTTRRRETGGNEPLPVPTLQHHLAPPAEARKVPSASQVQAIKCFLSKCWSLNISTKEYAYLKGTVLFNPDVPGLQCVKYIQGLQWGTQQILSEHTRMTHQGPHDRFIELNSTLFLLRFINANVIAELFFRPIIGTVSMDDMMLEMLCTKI
HSF1 inh – HSF1 inhibition; NIH3T3-HGL HSE-luciferase, MG132-induced, luminescence 8 h; active compounds read low; activity change, negative = inhibition, % at 7.5 µM (by protocol); actives 0.77% (n = 300,000); AID 2098;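 active = more than half of replicate wells show activity change below -50%, luminescence cut by over half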;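 also: luciferase reports HSF-1 transcriptional activity via heat shock element; 0% = median of DMSO wells and -100% = zero luminescence signal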
AHR activator – activates the human aryl hydrocarbon receptor; actives 2.5% (n = 320,000); AID 2796; activation, % at 5 µM; AHR-responsive luciferase reporter cells, luminescence; in the data active = activation above about 47%;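 also: 0% = vehicle wells and 100% = reference agonist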
GAA850 FXN act – increases GAA850 frataxin promoter reporter activity | activation, % at 6 µM | actives 0.56% (n = 360,000) | HEK293 lucGAA850 FXN promoter luciferase reporter, 24 h; percent of 10 µM SAHA response;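 active = activation above the average of all compounds screened plus 3 SD, cutoff fixed separately per campaign, cut at about 7.5% in these data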;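 also: 0% = DMSO wells and 100% = 10 µM SAHA wells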
HSF-1 act – increases HSF-1 driven luciferase reporter signal; NIH3T3-HGL HSF-1 luciferase reporter, MG132, 8 h; 100% = twice DMSO control signal; activation, % at 9 µM; actives 1.7% (n = 300,000);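 active = mean replicate activation of at least 50% with a set share of replicates each reaching 50%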;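 also: 0% = median of the neutral control wells and 100% = twice that signal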
Active calls of the source: *; x = not tested or not shown. Shown are actives, neighbours in structure and some others; about 5.9% of the full set was active somewhere.

SMILES	HSP90 refold inh	NR0B1 inh	HSF1 inh	AHR activator	GAA850 FXN act	HSF-1 act
C=C(C1=CCN(S(=O)C(C)(C)C)[C@H]1CCO)c1ccccc1 (stereo partly specified)	x	1	x	x	-2	x
CCCOc1ccc(CN2CCOCC2)cc1OC	4	5.3*	-4	3	2	-7
CCc1ccc(NC(=O)CSc2nc3n[nH]c(C)c3c(=N)n2-c2cccc(OC)c2)cc1	2	-1	40	11	-5	69*
COC(=O)c1ccc(/C=C/c2c(-c3ccc(OC)cc3)oc3ccc(N4CCOCC4)cc23)cc1	1	0	0	30	2	-5
Cc1cc(NC(=O)CSc2nnc(C)n2C)no1	-1	-1	-59*	0	-1	-68
OC(Cc1cccnc1)c1ccccc1 (stereo unspecified)	x	0	x	x	2	x
COc1ccc(NC(=S)NN(C)C(=S)Nc2ccc(OC)cc2)cc1	-1	-2	-2	25	1	-12
Brc1cccc(-c2nc(-c3ccncc3)no2)c1	2	2	7	52*	2	22
CN(Cc1cnn(C)c1)C(=O)C1CCC(=O)N(Cc2ccc(Cl)cc2)C1 (stereo unspecified)	-3	1	2	1	2	3
O=C(c1ccc(COc2ccc3c(c2)CCC3)o1)N1CCN(c2ccccc2)CC1	5	0	70	18	3	62*
COc1ccc(Cl)cc1C(=O)Nc1ccc2c(c1)OCCO2	-1	8.4*	31	x	5	42
Cc1cc(OCc2cc(C(=O)NC(C)c3cnn(C)c3)no2)cc(C)c1Cl (stereo unspecified)	x	2	x	x	1	x
O=C(N/N=C/c1c(Cl)cccc1Cl)c1ccc(F)cc1	-3	0	7	16	1	26
Cc1ccc(SCc2nc(-c3ccncc3)no2)cc1	-2	-1	14	-3	1	9
c1ccc2c(C3=NNC(=NC4CCCCC4)SC3)c[nH]c2c1	8	-1	13	57*	4	18
O=C(CN1CCOCC1)Nc1ccc(Cl)cn1	2	2	-3	0	2	5
Cc1ccc(NC(=S)Nc2cccc3ccccc23)cc1	-1	2	-80*	8	-1	-83
COc1ccc(C(C(=O)NCCC(C)C)N(CCCO)C(=O)c2snc(C(N)=O)c2N)cc1OC (stereo unspecified)	2	0	-7	2	1	-10
O=C(CNc1ccc(Cl)c(C(F)(F)F)c1)N1CCN(S(=O)(=O)c2ccccc2)CC1	x	1	x	x	-2	x
CC(C)[C@H](NC(=O)N1c2ccccc2NC(=O)[C@@H]1C(C)C)C(=O)N[C@H](Cc1ccccc1)C(=O)O	-3	3	-2	-1	-1	-1
CCOC(=O)N1CCN(C(=O)CSCC(=O)Nc2nc(-c3ccc4c(c3)OCO4)cs2)CC1	9	-1	x	63*	2	x
C[C@]12C(=O)N(c3ccc(Cl)cc3)C(=O)N1[C@@H]1c3ccccc3OC[C@@H]1[C@H]2c1ccccc1	x	-1	2	-1	0	-4
Cc1ccc(S(=O)(=O)N2CCCCC2)cc1NC(=O)c1ccc2c(c1)OCO2	-2	0	26	2	3	69*
CCc1ccc(-c2cc(C(=O)N/N=C/c3ccccn3)[nH]n2)cc1	1	4.5*	4	41	1	-15
CCOC(=O)c1c(NC(=O)c2ccc(N3C(=O)C4C5C=CC(C5)C4C3=O)cc2)sc2c1CCCC2 (stereo unspecified)	4	0	-6	0	-1	11
SMILES	HSP90 refold inh	NR0B1 inh	HSF1 inh	AHR activator	GAA850 FXN act	HSF-1 act
Cc1cccc(NC(=O)C2C3CCCCC32)c1 (stereo unspecified)	-2	5.5*	9	x	5	13
O=C(CCNS(=O)(=O)c1ccccc1F)N1CCN(C(c2ccccc2)c2ccccc2)CC1	x	-1	-7	1	-2	-7
O=C(Cn1cnc2ccccc2c1=O)NCc1ccc2c(c1)OCO2	4	1	x	1	-1	x
CCn1c(CNC(=O)c2ccc(Cl)cc2)nnc1SCC(=O)NC1=NCCS1	-2	0	-2	-1	1	0
Cc1csc2ncc(C(=O)NCc3ccccn3)c(=O)n12	3	0	0	47*	0	4
CCC(C)Nc1nc(N)c([N+](=O)[O-])c(NCc2ccccc2)n1 (stereo unspecified)	5	0	11	x	4	30
Cc1cc(C)n(CC(=O)NCc2ccccc2)c(=O)c1C#N	3	2	-5	0	1	-1
Cc1cc(NC(=S)Nc2cccc3ccccc23)n[nH]1	2	0	15	52*	2	26
O=C(Nc1cccc(O)c1)C(=O)Nc1ccccn1	37*	-2	29	-1	1	46
COC(=O)c1ccc(COc2ccc(C)c(C)c2)o1	17*	0	22	10	4	45
Cc1ccc(Nc2ncccc2C(=O)O)cc1C	0	1	1	9	1	18
CC(C)(C)N(NS(=O)(=O)c1ccc(F)cc1)c1ccccc1	1	0	3	2	0	57*
COc1ccccc1-c1csc(C(C)(O)c2ccccc2)n1 (stereo unspecified)	x	x	x	x	3	x
CC1CCN(c2nc(N(C)c3ccccc3)nc(N)c2[N+](=O)[O-])CC1	-1	0	27	4	3	67*
O=c1cc(-c2ccccc2)nc(/C=C/c2ccccc2)[nH]1	1	5.6*	12	36	0	16
CS(=O)(=O)c1ccc(C(=O)N2CCN(C(=O)c3ccco3)CC2)cc1	x	1	x	x	0	x
Fc1ccc(NC(=S)Nc2cccc3ccccc23)cc1	2	1	-37	50*	1	-45
O=[N+]([O-])c1c(O)c(Cl)cc(Cl)c1Cl (tested in a mixture with another compound)	x	1	x	x	2	x
O=C(CN1C(=O)NC2(CCCCCCC2)C1=O)NCc1ccccc1	x	-1	x	1	0	x
O=S(=O)(CC(CN1CCCCC1)N1CCCCC1)c1ccc2ccccc2c1 (stereo unspecified)	-2	-5	54	x	-7	90*
CCOC(=O)c1cnc2ccc(C)cc2c1Sc1ccc(F)cc1	-1	0	38	2	0	60*
CC(C)(C)NC(=O)c1cccc(NC(=O)Cc2cccs2)c1	-3	1	-78*	6	2	-83
COc1cc(F)ccc1-c1csc(C(O)c2ccccc2)n1 (stereo unspecified)	x	x	x	x	4	x
Cn1c(SCC(=O)NCC2CCCO2)nnc1-c1ccco1 (stereo unspecified)	x	0	x	-2	0	x
Cc1cc([N+](=O)[O-])ccc1P(=O)(O)c1ccc([N+](=O)[O-])cc1C	x	2	x	x	-1	x
O=C1/C(=C/c2cccnc2)CCc2c1[nH]c1ccccc21	-3	0	3	73*	-7	11
O=c1c(OCc2ccccc2)cccn1Cc1ccccc1	x	1	x	x	4	x
